Activation and Potency data for 40 compounds are collected here from PubChem BioAssay (NCATS).

Where “and” joins values, the source holds several entries; their conditions need not be identical. Equal entries are not always repeated. Records with an inconclusive call do not appear. A number with no mark means an inactive call. Calls of active or inactive are those of the source. Calls follow the shape of the dose curve; as a rule, active = well fitted activation curve with a large enough effect; inconclusive = small, poorly fitted or top-dose-only effect; inactive = no such curve, though single readings can be large or run the other way. Square brackets hold non-standard residues; d marks the D form. Peptide text beside a SMILES is read from it. Hyp = O=C(O)[CH]1C[CH](O)CN1; Phe(ol) = N[CH](CO)Cc1ccccc1; Iva = CC[C](C)(N)C(=O)O; Aib = CC(C)(N)C(=O)O
Potency is read from the fitted curve at half-maximal effect.

Cellular tumor antigen p53 (Homo sapiens), sequence (P04637 whole entry, looked up): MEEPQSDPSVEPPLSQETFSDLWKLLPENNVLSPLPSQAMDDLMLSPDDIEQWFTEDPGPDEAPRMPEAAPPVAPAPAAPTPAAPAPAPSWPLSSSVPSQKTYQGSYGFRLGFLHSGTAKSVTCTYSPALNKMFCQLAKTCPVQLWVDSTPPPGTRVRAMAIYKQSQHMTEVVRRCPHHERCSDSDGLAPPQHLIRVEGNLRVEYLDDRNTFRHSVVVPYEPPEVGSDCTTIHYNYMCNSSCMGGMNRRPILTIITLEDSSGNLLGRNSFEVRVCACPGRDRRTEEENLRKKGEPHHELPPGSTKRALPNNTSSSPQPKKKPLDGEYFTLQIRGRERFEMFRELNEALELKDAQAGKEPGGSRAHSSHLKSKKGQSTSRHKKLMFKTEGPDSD

The assay deals with Cellular tumor antigen p53 (Homo sapiens) (UniProt P04637). As to the kind of experiment: Primary qHTS for small molecule compounds that upregulate eGFP-tagged delta133p53alpha (in N-terminal) cells. (AID 2060322). Also: nearly all actives have a fitted effect of over 75% in size.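 As to Activation: series mostly up to about 56 µM; 0% = DMSO vehicle and 100% = reference activator.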 The conditions noted are these: NCI-H358 eGFP-delta133p53alpha fluorescence, 24 h; activation: stronger effect = higher value. In a few lines:
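NCI-H358 cells pre-induced 24 h with 10 ng/ml doxycycline to express N-terminal eGFP-delta133p53alpha, then dosed 24 h at 37C without doxycycline; fixed, Hoechst-stained, GFP intensity by laser scanning cytometry, normalized to DMSO (0%) and 57.5 uM 5-azacytidine (100%).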
(In general: qHTS replaces the single test concentration by a dilution series.)
On to `O=C(O)c1cc(O[C@@H]2O[C@H](CO)[C@@H](O)[C@H](O)[C@H]2O)ccc1O`, for which the activation is -3.05%. The same measure, in the same setting: for `CC(C)(C)c1ccc(C(=O)Nc2cc(Cl)c(Br)cc2C(=O)O)cc1` the value was -3.67%. Turning to `O=C(Nc1nc2cc(C(F)(F)F)cc(NC3CC3)n2n1)c1cccnc1`, the Potency was 4.78 µM (active). Consider `COc1cc(COC2OC(CO)C(O)C(O)C2O)cc(OC)c1O` (stereo not given), for which the activation is -6.87%. On the same count and under the same terms, for `CC(=O)NCCCCn1c2c(c3ccccc31)C(=O)NCC2` the value was -13.4%; for `CCC1C(=O)OC23C=C[C@@H]4C(C(=O)O)=CO[C@H](O[C@@H]12)[C@@H]43` (stereo not given in full), 7.63%; for `COc1cc(O)cc(C)c1C(=O)O[C@H]1[C@@H](O)[C@@H](n2ccc(=O)[nH]c2=O)O[C@@H]1CO`, -9.16%. Same read-out and setting: for `OC(CN1CCN(c2cccc(Cl)c2)CC1)C(c1ccccc1)c1ccccc1` (stereo not given) the value was -15.1% and 17%; for `COc1cccc(CN(C(=O)CC(C)(C)C)[C@H]2C[C@H](C(=O)N3CCNCC3)N(Cc3ccc4c(c3)OCO4)C2)c1`, 1%. As to `OCC(CO[C@@H]1O[C@H](CO)[C@@H](O)[C@H](O)[C@H]1O)c1ccc2c(c1)OCO2` (stereo not given in full), the activation was 24.1%.

For the compound `CC/C=C\C[C@H]1C(=O)C=C[C@@H]1CCCCCCCC(=O)O`, the activation was -8.93%. Take `O=C(O[C@H]1[C@@H]2C=CO[C@@H](O[C@@H]3O[C@H](CO)[C@@H](O)[C@H](O)[C@H]3O)[C@@H]2[C@@]2(CO)O[C@@H]12)c1ccc(O)cc1`: the activation was 4.58%. Regarding `C[C@@H]1O[C@@H](O[C@H]2[C@H](O)[C@@H](O)[C@H](O[C@H]3[C@H](O[C@H]4CC[C@@]5(C)C(=CC[C@@H]6C5CC[C@]5(C)[C@@H]7[C@H](C[C@@H]65)O[C@]5(CC[C@@](C)(CO[C@@H]6O[C@H](CO)[C@@H](O)[C@H](O)[C@H]6O)O5)[C@H]7C)C4)O[C@H](CO)[C@@H](O)[C@@H]3O)O[C@@H]2CO)[C@H](O)[C@H](O)[C@H]1O` (stereo not given in full), the Potency is 3.6 µM (active). For the compound `Cc1ccc(F)cc1S(=O)(=O)N[C@@H]1CCN(Cc2ccc(OC(C)C)cc2)C1`, the activation is -2.39%.

In the case of `C[C@@H]1O[C@@H](O[C@H]2CC[C@@]3(C)C(CC[C@]4(C)C3CC=C3[C@@H]5CC(C)(C)CC[C@]5(C(=O)O[C@@H]5O[C@H](CO)[C@@H](O)[C@H](O)[C@H]5O)CC[C@]34C)[C@]2(C)CO)[C@H](O)[C@H](O[C@@H]2O[C@H](CO)[C@@H](O)[C@H](O)[C@H]2O)[C@H]1O` (stereo not given in full), the activation was -6.11%. Still for that read-out and setting: as for `CC(C)=C1C[C@@]2(C)C(=CC1=O)CC[C@@H](O)[C@@H]2C`, the figure is 4.58%; as for `CCC(C)(NC(=O)C(CCC(N)=O)NC(=O)C1CC(O)CN1C(=O)C(C)(C)NC(=O)C(C)(C)NC(=O)C(CC(C)C)NC(=O)CNC(=O)C(NC(=O)C(C)(C)NC(=O)C(C)(C)NC(=O)C(C)(C)NC(=O)C(Cc1ccccc1)NC(C)=O)C(C)C)C(=O)N1CC(O)CC1C(=O)NC(C)(C)C(=O)NC(CO)Cc1ccccc1` (stereo not given) (Ac-F[Aib][Aib][Aib]VGL[Aib][Aib][Hyp]Q[Iva][Hyp][Aib][Phe(ol)]; configuration not given here), 23.7%. On the same count and under the same terms, as for `C/C=C/C=C/C=C/C(=O)O[C@@H]1C=C(CO)C(O)(C(=O)OC)[C@@]2(C)CCCC(C)(C)C12` (stereo not given in full), the figure is -10.7%; as for `Fc1ccccc1CNCc1ccc(-c2ccnc3[nH]ccc23)cc1`, 7.14%.

On to `CC1CC[C@]2(C(=O)O)CC[C@]3(C(=O)O)C(=CCC4[C@@]5(C)CC[C@H](OC6OC(C)C(O)C(OC7OC(CO)C(O)C(O)C7O)C6O)C(C)(C)C5CC[C@]43C)C2C1C` (stereo not given in full), for which the activation is -8.04%. Still for that read-out and setting: as for `CC(C)(O)/C=C/CC(C)(O)C1C(O)CC2(C)C3CCC4C(C)(C)C(=O)CCC4(C)C3CCC12C` (stereo not given), the figure is 2.29%. Same read-out and setting: as for `C[C@@H]1CCC2C(C)(C)[C@H](O)CC[C@]2(C)[C@@]12Cc1c(O)cc3c(c1O2)CN(CCO)C3=O` (stereo not given in full), the figure is 11.5%; as for `CC[C@@H](C)[C@@H]1OC2(C=C[C@H]1C)C[C@@H]1C[C@H](C/C=C(\C)[C@H](O[C@H]3C[C@H](OC)[C@H](O[C@H]4C[C@H](OC)[C@H](NC(C)=O)[C@H](C)O4)[C@H](C)O3)[C@H](C)/C=C/C=C3\CO[C@H]4[C@H](O)C(C)=C[C@@H](C(=O)O1)[C@@]34O)O2` (stereo not given in full), 24.3%; as for `C[C@H](C(=O)NC1CCCC1)N(C(=O)Cn1nnc(-c2ccc3c(c2)OCO3)n1)C1CCCCC1`, 9%. On the same count and under the same terms, as for `C=CCc1ccc(O[C@@H]2O[C@H](CO[C@@H]3O[C@@H](C)[C@H](O)[C@@H](O)[C@H]3O)[C@@H](O)[C@H](O)[C@H]2O)cc1`, the figure is 3.57%; as for `CC1(C(=O)O)CCCC2(C)C3=CCC4CC3(CCC12)CC4CO` (stereo not given), 3.82%. Take `CNC12CC3C[C@@](C)(C1)C[C@](C)(C3)C2`: the activation is -6.33%. On to `O=C(NCC(O)CO)c1ccncc1Nc1ccc(I)cc1F` (stereo not given), for which the activation was 19.6%.

In the case of `C[C@@H]1O[C@@H](O[C@@H]2[C@@H](O)[C@H](O[C@@H]3[C@@H](O)[C@@H](O)[C@H](O[C@H]4[C@H](OC(=O)[C@]56CCC(C)(C)C[C@H]5C5=CCC7[C@@]8(C)C[C@H](O)[C@H](O[C@@H]9O[C@H](C(=O)O)[C@@H](O)[C@H](O)[C@H]9O)[C@@](C)(CO)C8[C@H](O)C[C@@]7(C)[C@]5(C)CC6)OC[C@H](O)[C@@H]4O)O[C@H]3C)OC[C@H]2O)[C@H](O)[C@H](O)[C@H]1O` (stereo not given in full), the activation is -0.763%.

As for `CC(=O)O[C@@H]1[C@H](OC(C)=O)C[C@@]2(C)C(CC[C@@H](C)[C@]23Cc2c(O)cc4c(c2O3)CN([C@@H](CCC(=O)O)C(=O)O)C4=O)C1(C)C` (stereo not given in full), the activation is -9.92%. Still for that read-out and setting: as for `CCCC(=O)C1(c2ccccc2)CCN(C(=O)[C@@H](Cc2ccc(OC)cc2)NC(=O)[C@@H](N)Cc2cncn2C)CC1`, the figure is 4.3%; as for `C=CC(C)(O)CC/C=C(\C)C(=O)O[C@@H]1[C@@H](O)[C@H](OC(C)(C=C)CC/C=C(\C)C(=O)O[C@@H]2O[C@H](CO)[C@@H](O)[C@H](O)[C@H]2O)O[C@H](CO)[C@H]1OC(=O)/C(C)=C/CCC(C)(O)C=C` (stereo not given in full), -19.8%.

On to `CC(=O)OCC1=C[C@@H]2OC(=O)C3=CO[C@@H](O[C@@H]4O[C@H](CO)[C@@H](O)[C@H](O)[C@H]4O)[C@H]1[C@@H]32`, for which the activation was -16.8%.

Regarding `CC(C)=CCC[C@@](C)(O)[C@H]1CC[C@]2(C)[C@@H]1[C@H](O)CC1[C@@]3(C)CC[C@H](O[C@@H]4O[C@H](CO)[C@@H](O)[C@H](O)[C@H]4O[C@@H]4O[C@H](CO)[C@@H](O)[C@H](O)[C@H]4O)C(C)(C)[C@@H]3CC[C@]12C` (stereo not given in full), the activation is -17.6%. For the compound `CC1CCCC(SCC(O)C(=O)O)CC(=O)c2c(O)cc(O)cc2CC(=O)O1` (stereo not given), the activation is -1.53%. For the compound `CC1(C)CCCC2(C)c3c4c(c(=O)oc(=O)c3=CCC12)=CCC1C(C)(C)CCCC41C` (stereo not given), the activation is -8.04%.

For `Nc1ccc(-n2nc(C(F)(F)F)cc2C(F)(F)F)cc1`, the activation is 0.893%. Same read-out and setting: for `C/C(=C\CO)CC/C=C(\C)C(=O)O[C@@H]1O[C@H](CO)[C@@H](O)[C@H](O)[C@H]1O` the value was -19.6%. The same measure, in the same setting: as for `CC(=O)O[C@@H]1C[C@@H](OC(C)=O)C(C)(C)/C=C/[C@H](C)[C@H](OC(C)=O)[C@@]2(O)C[C@H](C)[C@H](OC(=O)c3ccccc3)[C@@H]2/C=C/1C`, the figure is -3.82%; as for `CCC(=O)OCC(=O)[C@@]1(OC(=O)CC)[C@@H](C)C[C@H]2[C@@H]3CCC4=CC(=O)C=C[C@]4(C)[C@@]3(F)[C@@H](O)C[C@@]21C`, -5%.
